Results taken from PubChem BioAssay.
Inconclusive results are not listed. Activity calls are given as the source filed them. Unless noted, how the calls were made is not given here.

How the values were obtained:
[1] = compounds altering circadian rhythm period length – cell-based, LOPAC library, luminescence reporter (AID 2774); conditions: circadian reporter cells, at 7 µM, actives lie on both sides;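 further: values are relative to mean of DMSO wells on each plate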
[2] = compounds altering viability of human ES cells (AID 493140); conditions: human embryonic stem cell survival screen; stronger effect = higher value;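 further: cells exposed to compounds for four days before counting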
[3] = system: Hepatitis C virus NS3 helicase; test: blockers of NS3h binding to ssDNA – biochemical, fluorescence polarization, LOPAC1280 library, primary screen (AID 687035; in the data active means inhibition above about 37%); conditions: Purified HCV NS3 helicase, Cy5-dT15 ssDNA binding fluorescence polarization; stronger effect = higher value; concentration not given here
[4] = compounds altering Cy5-DNA-NS3h complex signal – biochemical, LOPAC1280, artefact control for HCV NS3 helicase inhibitor project (AID 687037); conditions: Cy5-DNA-NS3h complex fluorescence interference counterscreen
[5] = blockers of cellular phospholipid synthesis – cell-based, LOPAC library, screen 4, primary screen (AID 1347384); conditions: animal cells, phospholipid biosynthesis inhibition screen; at 10 µM
[6] = target: Mitogen-activated protein kinase 7 (Homo sapiens) (UniProt Q13164); test: Gal4-ERK5 driven luciferase induction – cell-based, HTS, primary screen (AID 1508626;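 active means luciferase signal above three times the same-plate solvent-only control wells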;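 further: luciferase driven by Gal4-ERK5 fusion binding five Gal4 sites before minimal TATA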); conditions: HeLa Gal4-ERK5 transactivation, 18 h, at 5 µM, stronger effect = higher value
[7] = viability loss in pontine glioma line – cell-based, SU-DIPG-IV, MIPE4.0, CellTiter-Glo, qHTS, dose response (AID 1347063; cut-off not given, nearly all actives have AC50 up to about 30 µM;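 further: compound exposure lasted 48 hours before the viability readout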); conditions: CellTiter-Glo ATP luminescence
[8] = viability loss in pontine glioma line – cell-based, SU-DIPG-XIII, MIPE5.0, CellTiter-Glo, qHTS, dose response (AID 1347064; cut-off not given, nearly all actives have AC50 up to about 23 µM;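 on AC50: cells exposed to compound for 48 hours before the viability read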); conditions: CellTiter-Glo ATP luminescence
[9] = viability loss in pontine glioma line – cell-based, SU-DIPG-XXV, MIPE5.0, CellTiter-Glo, qHTS, dose response (AID 1347065; cut-off not given, nearly all actives have AC50 up to about 26 µM;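 further: cells exposed to compound for 48 hours before ATP readout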); conditions: CellTiter-Glo ATP luminescence
[10] = growth inhibition of DIPG cells – cell-based, MIPE4.0 library, CellTiter-Glo luminescence, qHTS (AID 1347066; cut-off not given, nearly all actives have AC50 up to about 30 µM;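 further: cells exposed to compound for 48 hours before readout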); conditions: SU-DIPG-VI viability, CellTiter-Glo ATP luminescence
[11] = JHH-DIPG-1 glioma cell viability, MIPE5.0 library, CellTiter-Glo luminescence, qHTS (AID 1347067; cut-off not given, nearly all actives have AC50 up to about 26 µM;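 further: cells exposed to compound for 48 hours before readout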); conditions: JHH-DIPG-1 glioma viability, CellTiter-Glo ATP luminescence
[12] = compounds altering HSF1 focus formation in cells – imaging, Selleck Cancer Library (AID 1347162; in the data active means plate-normalised HSF1 focus index below about 0.46); conditions: human cells, HSF1 nuclear foci imaging, at 10 µM; SSMD: measured here: HSF1 foci SSMD mean; cell count: measured here: cell number; plate-normalised HSF1 focus index: stronger effect = lower value
[13] = growth inhibition, single agent or in combination, cell-based, chromothripsis tumors, cisplatin or BGB combos (AID 1671449; in the data active means inhibition above about 80%;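 further: cells exposed for 96 hours; 0% = vehicle DMSO and 100% = killing by high DMSO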); conditions: LFS_MB_P medulloblastoma cells
[14] = growth inhibition, single agent and combos, cell-based, chromothripsis tumors, cisplatin or BGB combos (AID 1671450; in the data active means inhibition above about 80%;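 further: cells exposed to compound for four days; 0% = vehicle DMSO and 100% = cell killing by high DMSO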); conditions: HDN33 neuroblastoma cells, stronger effect = higher value
[15] = growth inhibition, single agents and combos, ICB984, cell-based, cisplatin or BGB combos, synergistic combos for chromothripsis tumors (AID 1671451); conditions: ICB984 medulloblastoma cells, drug combinations, stronger effect = higher value;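 further: cells exposed for 96 hours before readout; 0% = vehicle DMSO and 100% = killing by high DMSO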
[16] = growth inhibition, single agents and combos, HTB85, cell-based, BGB or cisplatin IC20 combos, synergistic combos for chromothripsis tumors (AID 1671453; in the data active means inhibition above about 80%;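 further: cells exposed for 96 hours before readout; 0% = vehicle DMSO and 100% = high DMSO killing control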); conditions: HTB85 osteosarcoma cells, drug combinations, stronger effect = higher value
[17] = growth inhibition, MDA-MB-436, cell-based, BGB or cisplatin combos, synergistic combos for chromothripsis tumors (AID 1671458); conditions: MDA-MB-436 breast carcinoma growth inhibition, drug combinations, stronger effect = higher value;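 further: cells exposed for 96 hours; 0% = vehicle DMSO and 100% = killing by high DMSO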
[18] = BT084 cell growth, single and combined drugs, ICGC_MB145, cisplatin and BGB IC40 combos (AID 1671461; in the data active means inhibition above about 80%;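 further: cells exposed to drugs for 96 hours; 0% = vehicle DMSO and 100% = high DMSO full killing control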); conditions: BT084 medulloblastoma cells, drug combinations, stronger effect = higher value
[19] = RCMB18 cell growth, single agent and combined, cisplatin and BGB IC40 combos (AID 1671462; in the data active means inhibition above about 80%;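 further: cells exposed to compound for four days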); conditions: RCMB18 medulloblastoma cells, stronger effect = higher value
[20] = CRL1545 cell growth, single agent and combined, cisplatin and BGB IC20 combos (AID 1671464; in the data active means inhibition above about 80%;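 further: cells exposed to compound for 96 hours before readout; 0% = vehicle DMSO and 100% = high DMSO killing control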); conditions: CRL1545 osteosarcoma cells, stronger effect = higher value
[21] = measured here: with BGB IC20 combination, at 0.5 µM
[22] = measured here: with cisplatin IC20 combination, at 0.5 µM

Mitogen-activated protein kinase 7 (Homo sapiens), sequence (Q13164 whole entry, looked up, the tested form may be a part): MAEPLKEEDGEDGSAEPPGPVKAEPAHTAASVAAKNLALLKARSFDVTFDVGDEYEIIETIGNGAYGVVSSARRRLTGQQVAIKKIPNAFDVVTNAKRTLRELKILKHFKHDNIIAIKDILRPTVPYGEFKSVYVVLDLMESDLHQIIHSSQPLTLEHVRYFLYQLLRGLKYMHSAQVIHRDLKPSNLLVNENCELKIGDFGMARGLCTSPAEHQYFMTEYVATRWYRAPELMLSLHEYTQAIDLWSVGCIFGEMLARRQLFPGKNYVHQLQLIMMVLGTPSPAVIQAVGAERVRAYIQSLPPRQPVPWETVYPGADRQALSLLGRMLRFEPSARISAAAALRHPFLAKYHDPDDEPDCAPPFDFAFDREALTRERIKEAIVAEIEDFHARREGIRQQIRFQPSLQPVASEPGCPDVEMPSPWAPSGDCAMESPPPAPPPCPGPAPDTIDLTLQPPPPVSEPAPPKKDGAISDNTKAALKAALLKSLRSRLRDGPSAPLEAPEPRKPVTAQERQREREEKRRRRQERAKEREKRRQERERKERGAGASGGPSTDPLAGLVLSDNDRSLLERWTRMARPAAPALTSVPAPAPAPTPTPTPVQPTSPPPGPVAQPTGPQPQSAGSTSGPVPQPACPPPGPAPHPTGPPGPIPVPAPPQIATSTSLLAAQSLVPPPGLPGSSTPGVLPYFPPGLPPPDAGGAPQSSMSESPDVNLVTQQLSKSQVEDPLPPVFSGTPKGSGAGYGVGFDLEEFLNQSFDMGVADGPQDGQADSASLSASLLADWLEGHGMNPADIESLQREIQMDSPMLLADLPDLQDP

Question: With `C[N+](C)(C)CCCCCCCCCC[N+](C)(C)C` as the compound, how does the period change [1] read?
Answer: 0.03 h (inactive)

Question: And the survival [2]?
Answer: 4 (inactive)

Question: And the inhibition [3]?
Answer: 2% (inactive)

Question: And the fluorescence ratio (interference) [4]?
Answer: 1 (inactive)

Question: What about the outcome [5] of the same compound?
Answer: inactive

Question: What about the luciferase signal [6] of the same compound?
Answer: 60 AU (inactive)

Question: Which luciferase signal [6] does the source give for `CNCc1ccccc1` here?
Answer: 56 AU (inactive)

Question: Which period change [1] does the source give for `CC1=C(/C=C/C(C)=C/C=C/C(C)=C/C(=O)Nc2ccc(O)cc2)C(C)(C)CCC1` here?
Answer: -0.145 h (inactive)

Question: What about the survival [2] of the same compound?
Answer: 116 (inactive)

Question: What about the inhibition [3] of the same compound?
Answer: -3% (inactive)

Question: What about the fluorescence ratio (interference) [4] of the same compound?
Answer: 1 (inactive)

Question: And the AC50 [7]?
Answer: 4.81 µM (active)

Question: And the AC50 [8]?
Answer: 16.6 µM (active)

Question: And the AC50 [9]?
Answer: 14.8 µM (active)

Question: And the AC50 [10]?
Answer: 9.59 µM (active)

Question: And the AC50 [11]?
Answer: 20.9 µM (active)

Question: And the SSMD [12]?
Answer: -4.16

Question: What about the cell count [12] of the same compound?
Answer: 7280

Question: What about the plate-normalised HSF1 focus index [12] of the same compound?
Answer: 0.851 (inactive)

Question: And the outcome [5]?
Answer: active

Question: With `COc1cc(C(=O)NCCCCCC(=O)O)cc(OC)c1OC` as the compound, how does the luciferase signal [6] read?
Answer: 36 AU (inactive)

Question: For `COc1cc(N)c(Cl)cc1C(=O)NC1CCN(CCCOc2ccc(F)cc2)CC1OC` (centres undefined), which survival [2] is on record?
Answer: 0.75 (inactive)

Question: With `CCOCC(O)COc1ccc(NC(=O)CC[S+](C)C)cc1` (centres undefined) as the compound, how does the outcome [7] read?
Answer: inactive

Question: And the outcome [8]?
Answer: inactive

Question: What about the outcome [9] of the same compound?
Answer: inactive

Question: And the outcome [10]?
Answer: inactive

Question: What about the outcome [11] of the same compound?
Answer: inactive

Question: With `O=C1c2ccccc2C(=O)C1c1ccc(Br)cc1` as the compound, how does the luciferase signal [6] read?
Answer: 56 AU (inactive)

Question: Which luciferase signal [6] does the source give for `CC(C)CCCC(C)N` (centres undefined) here?
Answer: 56 AU (inactive)

Question: Which results are given for `CC(O)Cn1cnc2c1c(=O)n(C)c(=O)n2C` (centres undefined)?
Answer: survival [2]: 7 (inactive); luciferase signal [6]: 104 AU (inactive)

Question: For `CC[C@@H](CO)NCCN[C@@H](CC)CO`, which luciferase signal [6] is on record?
Answer: 40 AU (inactive)

Question: Which luciferase signal [6] does the source give for `CCCCCCCCCCOc1cc2c(=O)c(C(=O)OCC)c[nH]c2cc1OCC` here?
Answer: 44 AU (inactive)

Question: Which luciferase signal [6] does the source give for `OCCc1ccccc1` here?
Answer: 108 AU (inactive)

Question: With `O=C(OOC(=O)c1ccccc1)c1ccccc1` as the compound, how does the luciferase signal [6] read?
Answer: 104 AU (inactive)

Question: Which survival [2] does the source give for `C[C@@]12C(=O)OC(=O)[C@]1(C)C1CCC2O1` here?
Answer: 0.417 (inactive)

Question: Which survival [2] does the source give for `NC(=O)c1cc[n+](CC2=C(C(=O)[O-])N3C(=O)[C@@H](NC(=O)Cc4cccs4)[C@H]3SC2)cc1` here?
Answer: 16 (inactive)

Question: Which luciferase signal [6] does the source give for `CC1(C)[C@@H]2CC[C@@]1(C)C(=O)C2` here?
Answer: 52 AU (inactive)

Question: For `CC1=C(C/C=C(\C)CCC[C@H](C)CCC[C@H](C)CCCC(C)C)C(=O)c2ccccc2C1=O`, which luciferase signal [6] is on record?
Answer: 156 AU (inactive)

Question: For `Nc1ncn([C@H]2C[C@H](O)[C@@H](CO)O2)c(=O)n1`, which outcome [7] is on record?
Answer: inactive

Question: And the outcome [8]?
Answer: inactive

Question: And the outcome [10]?
Answer: inactive

Question: What about the outcome [11] of the same compound?
Answer: inactive

Question: And the inhibition ([13]; at 0.5 µM, stronger effect = higher value)?
Answer: 6.06% (inactive)

Question: What about the inhibition ([13]; measured here: combination with BGB IC20, at 0.005 µM) of the same compound?
Answer: -1.4%

Question: And the inhibition ([13]; measured here: combination with BGB IC40, at 0.005 µM)?
Answer: -3.75%

Question: What about the inhibition ([13]; measured here: combination with BGB IC40, at 0.05 µM) of the same compound?
Answer: -40.3%

Question: What about the inhibition ([13]; measured here: combination with cisplatin, at 0.5 µM, stronger effect = higher value) of the same compound?
Answer: 19.6%

Question: What about the inhibition ([13]; measured here: combination with cisplatin, at 5 µM, stronger effect = higher value) of the same compound?
Answer: 18%

Question: What about the inhibition ([14]; BGB combo, at 5 µM) of the same compound?
Answer: 50.3%

Question: What about the inhibition ([14]; at 0.5 µM) of the same compound?
Answer: 24.3% (inactive)

Question: What about the inhibition ([14]; cisplatin combo, at 5 µM) of the same compound?
Answer: 54.4%

Question: What about the inhibition [14, 21] of the same compound?
Answer: 30.2%

Question: What about the inhibition [14, 22] of the same compound?
Answer: 11.6%

Question: What about the inhibition ([14]; single agent, at 5 µM) of the same compound?
Answer: 52.1%

Question: What about the inhibition ([15]; BGB IC20 combo, at 0.005 µM) of the same compound?
Answer: -3.18%

Question: And the inhibition ([15]; BGB IC40 combo, at 0.005 µM)?
Answer: -34%

Question: And the inhibition ([15]; BGB IC40 combo, at 0.05 µM)?
Answer: -19.3%

Question: What about the inhibition ([15]; at 0.5 µM) of the same compound?
Answer: -18% (inactive)

Question: And the inhibition ([15]; cisplatin combo, at 0.05 µM)?
Answer: -23.6%

Question: And the inhibition ([15]; cisplatin combo, at 0.5 µM)?
Answer: -14.1%

Question: And the inhibition ([15]; cisplatin combo, at 5 µM)?
Answer: -50.9%

Question: And the inhibition ([15]; measured here: 5 uM single agent, at 5 µM)?
Answer: -6.92%

Question: And the inhibition ([16]; at 0.5 µM)?
Answer: 3.38% (inactive)

Question: What about the inhibition ([16]; measured here: with BGB IC20, at 0.5 µM) of the same compound?
Answer: 2.59%

Question: What about the inhibition ([16]; measured here: with BGB IC20, at 5 µM) of the same compound?
Answer: 19.3%

Question: And the inhibition ([16]; measured here: with cisplatin IC20, at 0.5 µM)?
Answer: -6.21%

Question: What about the inhibition ([16]; measured here: with cisplatin IC20, at 5 µM) of the same compound?
Answer: 27.4%

Question: What about the inhibition ([16]; single agent, at 5 µM) of the same compound?
Answer: 40.2%

Question: What about the inhibition ([17]; at 0.5 µM) of the same compound?
Answer: 17.4% (inactive)

Question: And the inhibition ([17]; measured here: BGB combination, at 0.5 µM)?
Answer: 28.5%

Question: What about the inhibition ([17]; measured here: BGB combination, at 5 µM) of the same compound?
Answer: 26.2%

Question: And the inhibition ([17]; measured here: cisplatin combination, at 0.5 µM)?
Answer: 6.25%

Question: What about the inhibition ([17]; measured here: cisplatin combination, at 5 µM) of the same compound?
Answer: 4.64%

Question: And the inhibition ([18]; at 0.5 µM)?
Answer: -3.99% (inactive)

Question: And the inhibition ([18]; cisplatin combination, at 0.5 µM)?
Answer: -10.2%

Question: And the inhibition ([18]; cisplatin combination, at 5 µM)?
Answer: 16.2%

Question: What about the inhibition ([18]; measured here: BGB IC40 combination 0.05 uM, at 0.05 µM) of the same compound?
Answer: -0.777%

Question: And the inhibition ([18]; single agent, at 5 µM)?
Answer: -11.6%

Question: And the inhibition ([19]; at 0.5 µM)?
Answer: -2.53% (inactive)

Question: And the inhibition ([19]; cisplatin combo, at 5 µM)?
Answer: -31%

Question: What about the inhibition ([19]; measured here: BGB IC40 combination, at 0.05 µM) of the same compound?
Answer: 7.83%

Question: What about the inhibition ([19]; measured here: combination with cisplatin, at 0.5 µM) of the same compound?
Answer: -5.57%

Question: What about the inhibition ([19]; single agent, at 5 µM) of the same compound?
Answer: 7.32%

Question: What about the inhibition ([20]; at 0.5 µM) of the same compound?
Answer: -20.4% (inactive)

Question: And the inhibition [20, 21]?
Answer: -0.059%

Question: What about the inhibition [20, 22] of the same compound?
Answer: -32.7%

Question: And the inhibition ([20]; single agent, at 0.05 µM)?
Answer: -13.4%

Question: And the inhibition ([20]; single agent, at 5 µM)?
Answer: 5.37%
